According to PubChem BioAssay (Tox21):
Records with an inconclusive call do not appear. Active and inactive are the calls of the source. Calls follow the shape of the full dose curve.

Key:
[1] = molecular target: Acetylcholinesterase (Homo sapiens) (UniProt P22303); assay: Acetylcholinesterase (AChE) small molecule antagonists: colormetric cell-based qHTS assay (AID 1347395); also: nearly all actives have a fitted effect of over 30% in size; also: potency is read from the fitted curve at half-maximal effect
Procedure, shortened: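 SH-SY5Y cells; cpd 30 min 37 C; + DTNB/acetylthiocholine, 90 min 37 C; colorimetric thiocholine read; qHTS.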

[2] = molecular target: Acetylcholinesterase (Homo sapiens) (UniProt P22303); assay: Acetylcholinesterase (AChE) small molecule antagonists: enzyme-based qHTS assay (AID 1347397); settings: Potency: AChE enzyme activity inhibition; outcome: AChE enzyme activity inhibition; also: nearly all actives have a fitted effect of over 55% in size; also: potency is read from the fitted curve at half-maximal effect
Procedure, shortened: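 rhAChE 50 mU/mL (dispensed) + cpd or DMSO, 30 min RT; add DTNB/acetylthiocholine cocktail, 10 min RT; colorimetric thiocholine readout. qHTS, 1536-well format.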

[3] = molecular target: Acetylcholinesterase (Homo sapiens) (UniProt P22303); assay: Acetylcholinesterase (AChE) small molecule antagonists: fluorescence cell-based qHTS assay (AID 1347398); settings: Potency: AChE activity; outcome: AChE activity; also: nearly all actives have a fitted effect of over 50% in size
Procedure, shortened: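 Read-out is Thiolite Green fluorescence at Ex/Em = 490/520 nm, formed by reaction with thiocholine released when cellular AChE in SH-SY5Y cells hydrolyzes acetylthiocholine. Compounds were preincubated 30 min at 37 C before substrate.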

[4] = molecular target: Acetylcholinesterase (Homo sapiens) (UniProt P22303); assay: Acetylcholinesterase (AChE) small molecule antagonists: enzyme-based qHTS assay with human liver microsomes (AID 1347399); settings: Potency: qHTS inhibition; outcome: qHTS inhibition; also: nearly all actives have a fitted effect of over 60% in size
Procedure, shortened: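 Recombinant human AChE (50 mU/mL in the enzyme mix) and human liver microsomes (0.25 mg/mL final) were preincubated with compound and NADPH (0.25 mg/mL final) for 30 min at 37 C. Acetylthiocholine/DTNB was then added; thiocholine was read colorimetrically after 10 min at room temperature.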
% is scaled to controls: 0 for no effect and ±100 for the full control effect.

Chain of Acetylcholinesterase (Homo sapiens) (P22303 whole entry, looked up): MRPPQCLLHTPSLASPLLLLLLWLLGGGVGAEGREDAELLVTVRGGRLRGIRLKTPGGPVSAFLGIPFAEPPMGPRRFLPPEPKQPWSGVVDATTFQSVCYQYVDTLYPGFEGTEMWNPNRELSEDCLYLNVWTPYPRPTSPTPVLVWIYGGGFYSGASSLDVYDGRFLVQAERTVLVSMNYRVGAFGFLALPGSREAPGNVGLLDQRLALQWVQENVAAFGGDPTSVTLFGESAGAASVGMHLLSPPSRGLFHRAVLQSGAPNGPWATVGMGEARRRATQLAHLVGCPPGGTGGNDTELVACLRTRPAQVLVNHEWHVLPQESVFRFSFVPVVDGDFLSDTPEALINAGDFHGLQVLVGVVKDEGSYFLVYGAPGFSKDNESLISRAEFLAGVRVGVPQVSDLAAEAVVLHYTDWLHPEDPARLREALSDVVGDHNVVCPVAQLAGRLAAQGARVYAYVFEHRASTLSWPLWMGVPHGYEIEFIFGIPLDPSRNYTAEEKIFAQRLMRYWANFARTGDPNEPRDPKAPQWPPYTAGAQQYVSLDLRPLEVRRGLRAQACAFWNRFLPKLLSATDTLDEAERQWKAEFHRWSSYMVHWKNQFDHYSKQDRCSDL

O=c1[nH][nH]c(=O)c2cc([N+](=O)[O-])ccc12
inactive: Potency [1] | Potency [2] | Potency [3]

COC(=O)[C@@H]1[C@H]2C[C@H]3c4[nH]c5ccccc5c4CCN3C[C@@H]2CC[C@@H]1O
inactive: Potency [1] | Potency [2] | Potency [3]

Cc1ccccc1S
inactive: Potency [1] | Potency [2] | Potency [3] | Potency [4]

CN(Cc1cc(Br)cc(Br)c1N)C1CCCCC1
inactive: Potency [1] | Potency [2]

C/C=C/C(=O)Oc1c(CCCCCC(C)C)cc([N+](=O)[O-])cc1[N+](=O)[O-]
active: Potency [2] 71 µM
inactive: Potency [1] | Potency [3]

CC(Cc1ccccc1)(NC(=O)CN)c1ccccc1 (stereo not given)
inactive: Potency [1] | Potency [2] | Potency [3]

CCCc1ccc(OC)cc1
inactive: Potency [1] | Potency [2] | Potency [3]

COc1ccc(COC=O)cc1
inactive: Potency [1] | Potency [2] | Potency [3]

CCCN(CCC)CCc1cccc2c1CC(=O)N2
inactive: Potency [1] | Potency [2] | Potency [3]

O=C1c2ccccc2C(=O)C1(O)O
inactive: Potency [1] | Potency [2] | Potency [3]

CC(C)(C)c1ccc(OCC2CO2)cc1 (stereo not given)
inactive: Potency [1] | Potency [2] | Potency [3]

O=C(C1CCCCC1)N1CC(=O)N2CCCc3ccccc3C2C1 (stereo not given)
inactive: Potency [1] | Potency [2] | Potency [3]

OC[C@H]1O[C@@H]2O[C@H]3[C@H](O)[C@@H](O)[C@@H](O[C@H]4[C@H](O)[C@@H](O)[C@@H](O[C@H]5[C@H](O)[C@@H](O)[C@@H](O[C@H]6[C@H](O)[C@@H](O)[C@@H](O[C@H]7[C@H](O)[C@@H](O)[C@@H](O[C@H]8[C@H](O)[C@@H](O)[C@@H](O[C@H]9[C@H](O)[C@@H](O)[C@@H](O[C@H]1[C@H](O)[C@H]2O)O[C@@H]9CO)O[C@@H]8CO)O[C@@H]7CO)O[C@@H]6CO)O[C@@H]5CO)O[C@@H]4CO)O[C@@H]3CO
inactive: Potency [1] | Potency [2] | Potency [3]

O=C(O)c1c(O)c(-c2ccccc2)nc2ccccc12
inactive: Potency [1] | Potency [2] | Potency [3]

CCCCCCCC/C=C/CCCOC(C)=O
inactive: Potency [1] | Potency [2] | Potency [3]

CCCCCCCCC1CCC(=O)O1 (stereo not given)
inactive: Potency [1] | Potency [2] | Potency [3]

O=C(c1ccco1)N1CCNCC1
inactive: Potency [1] | Potency [2] | Potency [3]

CC(C)CCOC(=O)CC(C)C
inactive: Potency [1] | Potency [2] | Potency [3]

CCCCC(CC)COP(=O)(O)O (stereo not given)
inactive: Potency [1] | Potency [2] | Potency [3]

O=C(Cl)c1cc(C(=O)Cl)cc(C(=O)Cl)c1
inactive: Potency [1] | Potency [2]

CC1=CCC(=C(C)C)CC1
inactive: Potency [1] | Potency [2] | Potency [3]

O=C(O)CCCc1ccccc1
inactive: Potency [1] | Potency [2] | Potency [3] | Potency [4]

CCC(=O)/C=C/c1ccc(OC)cc1
inactive: Potency [1] | Potency [2] | Potency [3]

COc1cc2nc(N3CCN(C(=O)C4CCCO4)CC3)nc(N)c2cc1OC (stereo not given)
active: Potency [1] 27.5 µM

NC(=S)N/N=C/c1cccnc1
inactive: Potency [1] | Potency [2] | Potency [3] | Potency [4]

CC(C)(C)c1ccc(C=O)cc1
inactive: Potency [1] | Potency [2] | Potency [3] | Potency [4]

CC(C)CC(O)CC(C)C
inactive: Potency [1] | Potency [2] | Potency [3] | Potency [4]

N#CC1(N)CCCCC1
inactive: Potency [1] | Potency [2] | Potency [3] | Potency [4]

COc1ccc(-c2coc3cc(O)ccc3c2=O)cc1
inactive: Potency [1] | Potency [2] | Potency [3] | Potency [4]

CC1=CCC(C(C)C)C=C1 (stereo not given)
inactive: Potency [1] | Potency [2] | Potency [3] | Potency [4]

O=C(/C=C/c1ccccc1)OC/C=C/c1ccccc1
inactive: Potency [1] | Potency [2] | Potency [3] | Potency [4]

CCn1nc(Cc2ccccc2)cc1C1CCN(C[C@H]2C[C@H](N(C)[C@@H](C(=O)O)C(C)C)C[C@@H]2c2cccc(F)c2)CC1
inactive: Potency [1] | Potency [2] | Potency [3] | Potency [4]

CC(=O)S[C@@H]1CC2=CC(=O)CC[C@]2(C)[C@H]2CC[C@@]3(C)[C@@H](CC[C@@]34CCC(=O)O4)[C@H]12
inactive: Potency [1] | Potency [2] | Potency [3] | Potency [4]

C=CC(=O)O[C@H]1C[C@@H]2CC[C@@]1(C)C2(C)C
inactive: Potency [1] | Potency [2] | Potency [3] | Potency [4]

CCN(CC)CCOC(=O)C1(c2ccccc2)CCCC1
inactive: Potency [1] | Potency [2] | Potency [3] | Potency [4]

Nc1cccc2c(N)cccc12
inactive: Potency [1] | Potency [2] | Potency [3] | Potency [4]

c1coc(Cn2cccc2)c1
inactive: Potency [1] | Potency [2] | Potency [3] | Potency [4]

O=C(O)/C=C/c1ccc(O)c(O)c1
inactive: Potency [1] | Potency [2] | Potency [3] | Potency [4]

O=C1OC(=O)C2C3C=CC(C3)C12 (stereo not given)
inactive: Potency [1] | Potency [2] | Potency [3] | Potency [4]

CC(CN(C)C)CN1c2ccccc2CCc2ccccc21 (stereo not given)
inactive: Potency [1] | Potency [2] | Potency [3] | Potency [4]

CCCCCN(CCCCC)C(=O)C(CCC(=O)O)NC(=O)c1ccc(Cl)c(Cl)c1 (stereo not given)
inactive: Potency [1] | Potency [2] | Potency [3] | Potency [4]

CCOC(=O)C(C)O (stereo not given)
inactive: Potency [1] | Potency [2] | Potency [3] | Potency [4]

NC(=O)NS(=O)(=O)c1ccc(Cl)cc1
inactive: Potency [1] | Potency [2] | Potency [3] | Potency [4]

NCC1(Cc2noc(=O)[nH]2)CCCCC1
inactive: Potency [1] | Potency [2] | Potency [3] | Potency [4]

Cc1cnc(NS(=O)(=O)c2ccc(N)cc2)nc1
inactive: Potency [1] | Potency [2] | Potency [3] | Potency [4]

CC1CN(c2cc3c(cc2F)c(=O)c(C(=O)O)cn3-c2ccc(F)cc2F)CCN1 (stereo not given)
inactive: activity, negative = inhibition [1] 1.81% [at 10.5 µM] | activity change, negative = inhibition [2] 0.0761% [at 10.5 µM] | activity change, negative = inhibition [3] 3.28% [at 10.5 µM] | activity change, negative = inhibition [4] 5% [at 10.5 µM]

CC[N+]1(CC)CCC(=C(c2ccccc2)c2ccccc2)C1C (stereo not given)
inactive: Potency [1] | Potency [2] | Potency [3] | Potency [4]

C=C(C)C1CC=C(C)C(O)C1 (stereo not given)
inactive: Potency [1] | Potency [2] | Potency [3] | Potency [4]

FC(F)OC(Cl)C(F)(F)F (stereo not given)
inactive: Potency [1] | Potency [2] | Potency [3] | Potency [4]

CCN1CCN(c2cc3c(cc2F)c(=O)c(C(=O)O)cn3C2CC2)CC1
inactive: Potency [1] | Potency [2] | Potency [3] | Potency [4]

CC1=CCC2C(C1)C2(C)C (stereo not given)
inactive: Potency [1] | Potency [2] | Potency [3] | Potency [4]

C=CC(=O)NC(C)(C)C
inactive: Potency [1] | Potency [2] | Potency [3] | Potency [4]

CN(C)C(C)(C)CO
inactive: Potency [1] | Potency [2] | Potency [3] | Potency [4]

N#CSCSc1nc2ccccc2s1
inactive: Potency [1] | Potency [2] | Potency [3] | Potency [4]

O=C(N/N=C/c1ccccc1O)c1ccncc1
inactive: Potency [1] | Potency [2] | Potency [3] | Potency [4]

O=C(O)CO
inactive: Potency [1] | Potency [2] | Potency [3] | Potency [4]

CCCCCCCCCC[N+](C)(C)[O-]
inactive: Potency [1] | Potency [2] | Potency [3] | Potency [4]

C=C(C)C(=O)OCC
inactive: Potency [1] | Potency [2] | Potency [3] | Potency [4]

C[C@@H](O)[C@H]1C(=O)N2C(C(=O)O)=C(SCCN=CN)C[C@H]12
inactive: Potency [1] | Potency [2] | Potency [3] | Potency [4]

C/C=C/C=C/C=O
inactive: Potency [1] | Potency [2] | Potency [3] | Potency [4]

CCCCCc1ccc(O)cc1
inactive: Potency [1] | Potency [2] | Potency [3] | Potency [4]

CC(=O)OCC1=C(C(=O)O)N2C(=O)[C@@H](NC(=O)Cc3cccs3)[C@H]2SC1
inactive: Potency [1] | Potency [2] | Potency [3] | Potency [4]

O=c1[nH]ncc2ccccc12
inactive: Potency [1] | Potency [2] | Potency [3] | Potency [4]

C=CCCCCCCCCCCCC
inactive: Potency [1] | Potency [2] | Potency [3] | Potency [4]

COc1ccc2nc(NC(=O)Nc3ccccc3)sc2c1
inactive: Potency [1] | Potency [2] | Potency [3] | Potency [4]

O=C(O)c1ccccc1C(=O)Nc1ccc(S(=O)(=O)Nc2nccs2)cc1
inactive: Potency [1] | Potency [2] | Potency [3] | Potency [4]

ON(Cc1ccccc1)Cc1ccccc1
inactive: Potency [1] | Potency [2] | Potency [3] | Potency [4]

COc1cc(NS(=O)(=O)c2ccc(N)cc2)nc(C)n1
inactive: Potency [1] | Potency [2] | Potency [3] | Potency [4]

CC(C)Nc1nc(N)nc(Cl)n1
inactive: Potency [1] | Potency [2] | Potency [3] | Potency [4]

CCOC(=O)[C@H](CCc1ccccc1)N[C@@H](C)C(=O)N1[C@H](C(=O)O)C[C@@H]2CCC[C@@H]21
inactive: Potency [1] | Potency [2] | Potency [3] | Potency [4]

C/C=C/C(=O)CC
inactive: activity, negative = inhibition [1] 0.402% [at 23.6 µM] | activity change, negative = inhibition [2] 0.0718% [at 23.6 µM] | activity change, negative = inhibition [3] -7.93% [at 23.8 µM] | activity change, negative = inhibition [4] -3.23% [at 23.6 µM]

C=Cc1ccc(S(=O)(=O)O)cc1
inactive: Potency [1] | Potency [2] | Potency [3] | Potency [4]

Cc1cccc(C)c1NC(=O)c1cc(S(N)(=O)=O)c(Cl)cc1O
inactive: Potency [1] | Potency [2] | Potency [3] | Potency [4]

CC(C)(C)c1cc(CCC(=O)NN)cc(C(C)(C)C)c1O
inactive: Potency [1] | Potency [2] | Potency [3] | Potency [4]

C[C@]12CC[C@H]3C(=CCc4cc(O)ccc43)[C@@H]1CCC2=O
inactive: Potency [1] | Potency [2] | Potency [3] | Potency [4]

CCCCNC1CC(C)(C)NC(C)(C)C1
inactive: Potency [1] | Potency [2] | Potency [3] | Potency [4]

O=C(O)[C@@H]1[C@H]2C[C@H]3c4[nH]c5ccccc5c4CCN3C[C@@H]2CC[C@@H]1O
inactive: Potency [1] | Potency [2] | Potency [3] | Potency [4]

NCCCNCCSP(=O)(O)O
inactive: activity, negative = inhibition [1] 2.88% [at 10.5 µM] | activity change, negative = inhibition [2] -0.97% [at 10.5 µM] | activity change, negative = inhibition [3] 1.49% [at 10.5 µM] | activity change, negative = inhibition [4] 5.32% [at 10.5 µM]

CCOC(=O)C(=O)OCC
inactive: Potency [1] | Potency [2] | Potency [3] | Potency [4]

COc1c(Br)cc(Br)c(C)c1Br
inactive: Potency [1] | Potency [2] | Potency [3] | Potency [4]

c1ccc(CN(Cc2ccccc2)Cc2ccccc2)cc1
inactive: Potency [1] | Potency [2] | Potency [3] | Potency [4]

CCc1ccc(O)c(OC)c1
inactive: Potency [1] | Potency [2] | Potency [3] | Potency [4]

COc1ccccc1NC(=O)c1cc2ccccc2cc1O
inactive: Potency [1] | Potency [2] | Potency [3] | Potency [4]

CC(=O)O[C@@H]1C[C@@H]2CC[C@@]1(C)C2(C)C
inactive: Potency [1] | Potency [2] | Potency [3] | Potency [4]
